# Results published in PubChem BioAssay.
# Active and inactive are the calls of the source.
# What was measured:
# [1] = tested on: PRMT1 (protein arginine N-methyltransferase 1); assay: PRMT1 binders on small-molecule microarrays, primary screen, biochemical, small-molecule microarray, 635 nm fluorescence (AID 1088); details: small-molecule microarray binding, higher = more signal;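 note: binding of Prmt1 protein to compounds spotted on small-molecule microarray slides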
# [2] = yeast growth modulation, basal conditions, primary screen, YJM789 clinical isolate, OD600, 24 h (AID 1089);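 note: growth of clinical yeast isolate S. cerevisiae YJM 789 seeded 1000 cells per well; test concentration not given here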; details: S. cerevisiae YJM789 growth, higher = more signal, called active from +8 up or from −8 down
# [3] = fission yeast growth modulation, primary screen, strain 972, OD600, 24 h, no modulator (AID 1090);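 note: basal condition with compound alone and no growth modifier present; test concentration not given here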; details: S. pombe 972 growth, higher = more signal, called active from +8 up or from −8 down
# [4] = S. cerevisiae growth modulation with rapamycin, primary screen, strain BY4716, OD600, 96 h (AID 1091); details: higher = more signal, called active from +8 up or from −8 down; note: test concentration not given here
# [5] = biological target: Torsin-1A-interacting protein 2 (Homo sapiens) (UniProt Q8NFQ8); assay: LULL1 binders on small-molecule microarray, primary screen, cell lysate, human LULL1 lysate, 635/667 nm fluorescence (AID 1092); details: hLULL1 lysate binding, 635 nm fluorescence, higher = more signal;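 note: probe is lysate of COS7 cells overexpressing human LULL1; score merges per-feature 667 nm fluorescence with signal-to-noise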
# [6] = E. coli growth modulation, two-sided OD650, primary screen, E. coli filamentation project, strain DRC41, 24 h (AID 1093); details: OD650, 24 h, higher = more signal, called active from +8 up or from −8 down;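 note: MC1000 strain lacking acrAB efflux and sulA so SOS filamentation is blocked; test concentration not given here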
# [7] = small-molecule microarray binders of probe aLefty2, primary screen, biochemical, biotinylated probe, 635/667 nm fluorescence (AID 1094); details: higher = more signal;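 note: score merges spot fluorescence near 667 nm with spot signal-to-noise ratio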
# [8] = tested on: Noggin (protein binding on small-molecule microarray); assay: Noggin binders on small-molecule microarray, primary screen, biochemical, 635/667 nm fluorescence (AID 1095); details: 635 nm fluorescence, higher = more signal;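 note: score merges 667 nm feature fluorescence with signal to noise over triplicate slides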
# [9] = biological target: Neurogenic locus notch homolog protein 3 (Homo sapiens) (UniProt Q9UM47); assay: NOTCH3 binders on small-molecule microarray, primary screen, biochemical, 635/667 nm fluorescence (AID 1096); details: NOTCH3 binding, 635 nm fluorescence, higher = more signal
# [10] = small-molecule microarray binders of probe aEGFR, primary screen, biochemical, biotinylated probe, 635/667 nm fluorescence (AID 1097); details: higher = more signal;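 note: probe is a biotinylated anti-EGFR antibody binding compounds printed on slides; score combines fluorescence near 667 nm and signal to noise of each spot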
# [11] = tested on: Plasmodium falciparum Sir2 (PF13_0152, Sir2A); assay: pfSir2 binders on small-molecule microarrays, primary screen, biochemical, small-molecule microarray, 635 nm fluorescence (AID 1098); details: small-molecule microarray binding, fluorescence 635 nm; higher = more signal;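 note: score merges spot fluorescence intensity with its signal-to-noise ratio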
# [12] = small-molecule microarray binders of probe aDKK1, primary screen, biochemical, biotinylated probe, 635/667 nm fluorescence (AID 1099); details: higher = more signal;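 note: score merges 667nm spot fluorescence with signal to noise across triplicate slides; reference of the scale not given here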
# [13] = small-molecule microarray binders of probe aCHRDL2, primary screen, biochemical, biotinylated probe, 635/667 nm fluorescence (AID 1100); details: higher = more signal
# [14] = splicing luciferase reporter signal modulators, primary screen, spliceosome inhibition project, cell-based, HEK293, splice +/- reporter (AID 1101); details: luminescence, 24 h, higher = more signal, called active from +8 up or from −8 down;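 note: HEK293 cells carrying a splicing-competent luciferase reporter gene; test concentration not given here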
# [15] = biological target: Fibroblast growth factor 10 (Homo sapiens) (UniProt O15520); assay: FGF10 binders on small-molecule microarrays, primary screen, biochemical, small-molecule microarray, 635 nm fluorescence (AID 1102); details: FGF10 binding, fluorescence 635 nm, higher = more signal
# [16] = tested on: glycogen synthase kinase-3 (GSK3A per assay name; protocol says GSK3B); assay: GSK3 binders on small-molecule microarrays, primary screen, biochemical, small-molecule microarray, 635 nm fluorescence, GSK3A (AID 1103); details: small-molecule microarray binding, fluorescence 635 nm; higher = more signal; note: the record names both GSK3A and GSK3B
# [17] = biological target: Epidermal growth factor receptor (Homo sapiens) (UniProt P00533); assay: EGFR binders on small-molecule microarrays, primary screen, biochemical, small-molecule microarray, 635 nm fluorescence (AID 1104); details: EGFR binding, higher = more signal;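 note: score merges 667 nm emission intensity with spot signal to noise over triplicate slides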
# [18] = biological target: Follistatin-related protein 3 (Homo sapiens) (UniProt O95633); assay: FSTL3 binders on small-molecule microarrays, primary screen, biochemical, small-molecule microarray, 635 nm fluorescence (AID 1105); details: FSTL3 binding, higher = more signal;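 note: score merges emission near 667 nm and signal to noise per printed spot across three slides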
# [19] = biological target: Dickkopf-related protein 1 (Homo sapiens) (UniProt O94907); assay: DKK1 binders on small-molecule microarrays, primary screen, biochemical, small-molecule microarray, 635 nm fluorescence scan (AID 1106); details: DKK1 binding, higher = more signal;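 note: score merges emission near 667 nm with signal to noise over three replicate slides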
# [20] = tested on: Inhibin beta A chain (activin A); assay: INHBA (activin A) binders on microarrays, primary screen, biochemical, small-molecule microarray, 635 nm fluorescence scan (AID 1107); details: small-molecule microarray binding, higher = more signal;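 note: mouse activin A protein probed at 4.33 µg/mL on printed slides; score merges bound-protein fluorescence near 667 nm with spot signal-to-noise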
# Chain of Neurogenic locus notch homolog protein 3 (Homo sapiens) (Q9UM47 whole entry, looked up): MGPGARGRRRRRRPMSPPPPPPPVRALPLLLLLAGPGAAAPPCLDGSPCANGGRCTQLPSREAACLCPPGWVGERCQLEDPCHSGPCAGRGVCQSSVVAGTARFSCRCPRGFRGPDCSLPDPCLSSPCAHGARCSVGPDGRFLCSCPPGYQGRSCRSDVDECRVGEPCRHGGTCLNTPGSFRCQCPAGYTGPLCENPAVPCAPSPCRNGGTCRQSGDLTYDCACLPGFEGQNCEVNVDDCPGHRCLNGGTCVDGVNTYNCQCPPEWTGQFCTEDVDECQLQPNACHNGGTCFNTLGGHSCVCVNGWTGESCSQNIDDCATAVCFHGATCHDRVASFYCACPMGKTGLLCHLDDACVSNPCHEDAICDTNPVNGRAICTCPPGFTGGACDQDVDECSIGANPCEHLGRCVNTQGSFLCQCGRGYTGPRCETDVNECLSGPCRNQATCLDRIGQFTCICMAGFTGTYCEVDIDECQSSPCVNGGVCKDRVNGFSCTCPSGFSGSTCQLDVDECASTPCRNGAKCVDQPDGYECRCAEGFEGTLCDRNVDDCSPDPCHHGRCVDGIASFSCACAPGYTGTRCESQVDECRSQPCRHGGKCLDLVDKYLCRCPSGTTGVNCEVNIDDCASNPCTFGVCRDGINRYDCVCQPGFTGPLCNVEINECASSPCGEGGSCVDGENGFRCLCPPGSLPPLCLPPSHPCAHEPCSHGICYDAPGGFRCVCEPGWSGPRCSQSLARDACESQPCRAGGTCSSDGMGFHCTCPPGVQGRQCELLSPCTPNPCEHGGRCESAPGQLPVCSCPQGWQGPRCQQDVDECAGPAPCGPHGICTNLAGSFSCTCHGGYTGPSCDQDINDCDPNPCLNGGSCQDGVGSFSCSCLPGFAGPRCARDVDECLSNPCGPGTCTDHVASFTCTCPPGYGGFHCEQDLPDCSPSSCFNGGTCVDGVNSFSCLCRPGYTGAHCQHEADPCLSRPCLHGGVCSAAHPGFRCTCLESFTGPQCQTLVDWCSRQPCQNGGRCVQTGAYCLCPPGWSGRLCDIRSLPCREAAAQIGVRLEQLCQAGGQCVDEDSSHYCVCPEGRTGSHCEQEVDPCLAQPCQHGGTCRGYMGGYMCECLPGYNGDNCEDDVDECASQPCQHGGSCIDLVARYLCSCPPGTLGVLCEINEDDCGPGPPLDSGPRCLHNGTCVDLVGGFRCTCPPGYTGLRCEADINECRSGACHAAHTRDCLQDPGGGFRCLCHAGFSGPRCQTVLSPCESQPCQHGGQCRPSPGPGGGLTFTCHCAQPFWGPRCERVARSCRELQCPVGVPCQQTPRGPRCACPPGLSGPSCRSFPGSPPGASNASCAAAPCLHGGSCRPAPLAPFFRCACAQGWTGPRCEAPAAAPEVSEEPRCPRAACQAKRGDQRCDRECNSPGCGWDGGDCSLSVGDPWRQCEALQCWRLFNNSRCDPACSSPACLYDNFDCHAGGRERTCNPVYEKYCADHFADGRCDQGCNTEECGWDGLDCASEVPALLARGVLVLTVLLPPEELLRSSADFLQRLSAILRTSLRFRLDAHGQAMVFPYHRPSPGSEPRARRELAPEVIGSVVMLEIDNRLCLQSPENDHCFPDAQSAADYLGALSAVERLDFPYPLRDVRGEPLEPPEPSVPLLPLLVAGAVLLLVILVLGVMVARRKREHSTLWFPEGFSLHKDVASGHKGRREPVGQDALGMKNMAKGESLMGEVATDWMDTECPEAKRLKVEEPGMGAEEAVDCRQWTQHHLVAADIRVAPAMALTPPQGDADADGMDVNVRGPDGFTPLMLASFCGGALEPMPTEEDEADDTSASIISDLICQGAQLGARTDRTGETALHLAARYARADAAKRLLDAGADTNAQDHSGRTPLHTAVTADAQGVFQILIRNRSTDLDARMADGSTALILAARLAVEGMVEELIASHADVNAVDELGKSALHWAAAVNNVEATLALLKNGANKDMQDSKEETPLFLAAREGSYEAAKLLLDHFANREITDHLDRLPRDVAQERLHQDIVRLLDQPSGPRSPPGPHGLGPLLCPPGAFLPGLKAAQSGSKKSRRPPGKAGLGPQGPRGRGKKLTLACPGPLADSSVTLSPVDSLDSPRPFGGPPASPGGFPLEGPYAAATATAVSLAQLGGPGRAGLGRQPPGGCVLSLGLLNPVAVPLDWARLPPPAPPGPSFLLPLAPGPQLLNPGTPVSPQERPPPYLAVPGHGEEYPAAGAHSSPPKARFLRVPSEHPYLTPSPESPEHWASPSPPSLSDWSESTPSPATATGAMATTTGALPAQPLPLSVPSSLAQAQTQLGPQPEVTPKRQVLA
# Chain of Epidermal growth factor receptor (Homo sapiens) (P00533 whole entry, looked up): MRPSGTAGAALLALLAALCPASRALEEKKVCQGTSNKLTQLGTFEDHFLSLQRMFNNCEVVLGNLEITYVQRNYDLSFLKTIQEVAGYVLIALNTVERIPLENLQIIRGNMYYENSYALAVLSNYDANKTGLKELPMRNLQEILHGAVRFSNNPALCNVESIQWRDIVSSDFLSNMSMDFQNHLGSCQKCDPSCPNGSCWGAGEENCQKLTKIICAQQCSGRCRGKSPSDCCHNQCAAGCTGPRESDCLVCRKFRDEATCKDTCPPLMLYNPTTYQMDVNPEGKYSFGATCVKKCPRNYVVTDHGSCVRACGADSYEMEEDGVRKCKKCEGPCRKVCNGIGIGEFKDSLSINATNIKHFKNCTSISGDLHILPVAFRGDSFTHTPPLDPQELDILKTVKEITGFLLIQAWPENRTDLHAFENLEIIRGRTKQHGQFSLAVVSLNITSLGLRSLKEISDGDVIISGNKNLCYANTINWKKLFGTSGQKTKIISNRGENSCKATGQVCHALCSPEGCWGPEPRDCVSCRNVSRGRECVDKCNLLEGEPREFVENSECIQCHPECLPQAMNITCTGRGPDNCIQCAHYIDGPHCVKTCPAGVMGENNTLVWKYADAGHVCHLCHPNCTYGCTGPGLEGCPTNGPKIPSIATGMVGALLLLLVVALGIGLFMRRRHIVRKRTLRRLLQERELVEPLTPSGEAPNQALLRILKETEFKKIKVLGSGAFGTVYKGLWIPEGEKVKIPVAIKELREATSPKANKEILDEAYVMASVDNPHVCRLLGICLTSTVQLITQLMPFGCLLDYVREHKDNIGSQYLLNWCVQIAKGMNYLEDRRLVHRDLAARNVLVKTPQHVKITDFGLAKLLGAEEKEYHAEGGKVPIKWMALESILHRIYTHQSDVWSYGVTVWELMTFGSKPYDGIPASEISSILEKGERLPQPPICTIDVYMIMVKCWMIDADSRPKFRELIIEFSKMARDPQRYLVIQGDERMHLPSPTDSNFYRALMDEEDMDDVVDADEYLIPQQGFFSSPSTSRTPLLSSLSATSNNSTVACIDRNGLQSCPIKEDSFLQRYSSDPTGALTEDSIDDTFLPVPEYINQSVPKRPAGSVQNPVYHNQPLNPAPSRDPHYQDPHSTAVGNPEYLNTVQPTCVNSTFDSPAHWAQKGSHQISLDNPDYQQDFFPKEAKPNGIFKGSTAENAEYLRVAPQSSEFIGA
# Chain of Torsin-1A-interacting protein 2 (Homo sapiens) (Q8NFQ8 whole entry, looked up): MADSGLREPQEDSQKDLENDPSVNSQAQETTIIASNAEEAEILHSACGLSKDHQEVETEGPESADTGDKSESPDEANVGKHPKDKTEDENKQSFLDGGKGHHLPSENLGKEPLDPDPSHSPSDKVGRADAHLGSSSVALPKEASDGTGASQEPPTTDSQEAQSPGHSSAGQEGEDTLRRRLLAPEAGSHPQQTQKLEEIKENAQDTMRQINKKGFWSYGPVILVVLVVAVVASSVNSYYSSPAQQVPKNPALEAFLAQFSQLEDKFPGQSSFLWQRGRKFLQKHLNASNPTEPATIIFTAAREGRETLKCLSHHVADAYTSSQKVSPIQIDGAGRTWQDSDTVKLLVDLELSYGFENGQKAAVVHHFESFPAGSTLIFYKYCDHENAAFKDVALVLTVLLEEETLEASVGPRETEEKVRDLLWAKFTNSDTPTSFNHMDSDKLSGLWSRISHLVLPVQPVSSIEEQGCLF
# Chain of Fibroblast growth factor 10 (Homo sapiens) (O15520 whole entry, looked up): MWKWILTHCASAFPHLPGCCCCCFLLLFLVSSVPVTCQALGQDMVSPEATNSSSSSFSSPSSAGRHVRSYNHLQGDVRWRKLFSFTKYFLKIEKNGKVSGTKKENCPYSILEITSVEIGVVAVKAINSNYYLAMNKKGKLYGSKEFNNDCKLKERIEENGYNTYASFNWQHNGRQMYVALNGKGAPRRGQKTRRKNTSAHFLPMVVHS
# Chain of Dickkopf-related protein 1 (Homo sapiens) (O94907 whole entry, looked up): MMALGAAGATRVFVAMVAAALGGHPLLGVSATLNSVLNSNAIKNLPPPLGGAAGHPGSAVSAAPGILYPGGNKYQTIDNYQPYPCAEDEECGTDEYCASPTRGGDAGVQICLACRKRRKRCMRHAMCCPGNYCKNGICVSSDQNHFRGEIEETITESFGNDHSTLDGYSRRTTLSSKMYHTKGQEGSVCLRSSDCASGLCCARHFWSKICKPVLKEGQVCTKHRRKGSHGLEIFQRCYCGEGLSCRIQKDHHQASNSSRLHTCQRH
# Chain of Follistatin-related protein 3 (Homo sapiens) (O95633 whole entry, looked up): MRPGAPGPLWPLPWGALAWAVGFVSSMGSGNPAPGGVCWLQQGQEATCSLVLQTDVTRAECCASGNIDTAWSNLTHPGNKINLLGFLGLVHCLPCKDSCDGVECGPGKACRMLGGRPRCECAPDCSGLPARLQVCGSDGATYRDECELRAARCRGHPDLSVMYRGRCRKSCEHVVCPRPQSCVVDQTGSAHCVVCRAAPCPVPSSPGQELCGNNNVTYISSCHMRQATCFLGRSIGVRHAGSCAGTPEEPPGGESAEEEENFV
Compound,composite z-score [1],z-score [2],z-score [3],z-score [4],composite z-score [5],z-score [6],composite z-score [7],composite z-score [8],composite z-score [9],composite z-score [10],composite z-score [11],composite z-score [12],composite z-score [13],z-score [14],composite z-score [15],composite z-score [16],composite z-score [17],composite z-score [18],composite z-score [19],composite z-score [20]
CO[C@H]1COC(=O)CC=C[C@H](C)[C@@H](NS(=O)(=O)c2ccc(C)cc2)COC(=O)CC=C[C@@H]1C,0.855,-3.93 (inactive),-2.23 (inactive),-2.35 (inactive),-0.716,-1.11 (inactive),-0.118,0.659,0.66,-0.12,0.219,-0.257,-0.674,-2.06 (inactive),0.582,0.528,0.853,0.579,0.761,0.257
O=C(NN=C1C[C@@H](O)[C@@H](O)[C@@H]2[C@@H]3C(=O)N(c4cccc(Oc5ccccc5)c4)C(=O)[C@@H]3CC[C@@H]12)OCc1ccccc1,0.633,0.909 (inactive),0.588 (inactive),0.281 (inactive),1.46,0.108 (inactive),-0.0345,0.635,0.0096,-0.124,0.0165,0.182,0.548,0.538 (inactive),0.353,-0.54,0.152,-0.112,0.155,0.229
CO[C@H]1COC(=O)[C@H](C)COC(=O)CC=C[C@@H](C)[C@H](OC)COC(=O)CC=C[C@@H]1C,0.438,0.0305 (inactive),-0.818 (inactive),-0.147 (inactive),-0.798,0.614 (inactive),-0.233,0.638,0.336,-0.0302,0.864,-0.466,-1.28,0.0172 (inactive),0.207,0.432,1.47,1.32,1.02,1.28
CC(C)OC(=O)C=C1C[C@@H](c2ccc(C#N)cc2)O[C@@H](c2ccc(C#N)cc2)O1,1.55,0.149 (inactive),-2.93 (inactive),1.01 (inactive),3.36,0.554 (inactive),0.314,0.747,1.06,0.11,1.07,0.738,0.407,-0.159 (inactive),1.44,1.29,0.87,1.4,0.189,-0.106
COCCOC(=O)N1C(=O)[C@@]2(c3ccccc31)[C@H](C(N)=O)[C@H]1C(=O)O[C@H](c3ccccc3)[C@H](c3ccccc3)N1[C@@H]2c1ccccc1OCCO,1.53,0.438 (inactive),-0.142 (inactive),3.11 (inactive),1.84,1.24 (inactive),0.16,1.32,1.12,0.261,1.31,0.756,0.799,-0.0592 (inactive),1.23,0.98,0.483,0.584,0.516,0.617
COC(=O)C1=CCC(c2cccc(Cl)c2)O1 (stereo not given),0.0357,-1.6 (inactive),-1.54 (inactive),4.34 (inactive),1.82,-0.215 (inactive),-0.043,-0.485,-0.223,-0.106,1.15,-0.138,0.381,-1.15 (inactive),0.044,-0.842,-0.412,-0.578,-0.476,1.09
CCCCCCc1nc(CCCc2cc3c(c(CCCCCC)n2)[Si](C(C)C)(C(C)C)O[C@H]3c2ccccc2)cc2c1[Si](C(C)C)(C(C)C)O[C@H]2c1ccccc1,0.0913,-0.449 (inactive),-0.643 (inactive),-0.146 (inactive),-0.769,-1.43 (inactive),-0.233,0.522,0.279,-0.11,-0.509,-0.259,-0.21,-1.11 (inactive),0.0736,-0.401,0.123,0.0624,0.476,0.656
O=C1NC(=O)C2C1C=CC(C(O)Cc1ccccc1)N2Nc1ccccn1 (stereo not given),0.185,-0.47 (inactive),1.21 (inactive),-1.22 (inactive),2.31,0.297 (inactive),0.101,0.0356,0.504,0.0026,0.0468,0.133,-0.321,-0.818 (inactive),0.156,0.0157,0.377,0.233,0.0833,0.97
CC(C)CON=C1C[C@@H](O)[C@@H](O)[C@@H]2[C@@H]3C(=O)N([C@@H](C)c4ccccc4)C(=O)[C@@H]3CC[C@H]12,1.54,0.466 (inactive),0.443 (inactive),-0.0803 (inactive),2.73,0.0955 (inactive),-0.128,1.12,1.08,-0.0146,0.43,-0.325,-0.565,0.115 (inactive),1.07,0.778,0.39,1.24,0.76,-0.204
COc1ccccc1CN1C(=O)c2ccccc2[C@@H](C(=O)NCC(F)(F)F)[C@@H]1c1ccc(CO)cc1,1.55,0.21 (inactive),0.74 (inactive),-0.296 (inactive),2.37,1.49 (inactive),-0.107,1.11,1.06,-0.179,1.68,-0.139,0.245,-0.14 (inactive),0.956,0.715,0.0304,0.941,0.0666,0.218
